Broadly, the viability is a read-out of living cells in per cent, often relative to untreated cells.

Seven compounds from PubChem BioAssay (NCATS) can be followed below.

Results filed as inconclusive are left out. Activity calls are given as the source filed them. Unless noted, the call rests on the fitted dose curve; in most records, active means well fitted cell-killing curve with a large enough effect; inconclusive means small, poorly fitted or top-dose-only effect, or effect the other way; inactive means no such curve, though single readings can be large or run the other way.

Experiment [1] in a line: Quantitative High-Throughput drug screen in 47 multiple myeloma cell lines against the NCATS MIPE library collection: OCIMY7_PLB cell viability assay (AID 1918987). Further: nearly all actives have a fitted effect of over 65% in size. Put shortly: (§1)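 500 cells/well per myeloma line exposed to pinned MIPE 4.0 compounds for 48 h at 37 °C, 5% CO2. Viability read as ATP by CellTiter-Glo luminescence, normalised to DMSO-only (100%) and media-only (0%) wells.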

The nature of experiment [2]: Quantitative High-Throughput drug screen in 47 multiple myeloma cell lines against the NCATS MIPE library collection: OCIMY5_PLB cell viability assay (AID 1918988). Further: nearly all actives have a fitted effect of over 65% in size. In outline:
as §1

Experiment [3] is described as follows: Quantitative High-Throughput drug screen in 47 multiple myeloma cell lines against the NCATS MIPE library collection: XG6_PLB cell viability assay (AID 1919865). Further: nearly all actives have a fitted effect of over 40% in size. Put shortly: as §1
Experiment [4] in a line: Quantitative High-Throughput drug screen in 47 multiple myeloma cell lines against the NCATS MIPE library collection: PE2_PLB cell viability assay (AID 1919869). Further: nearly all actives have a fitted effect of over 35% in size. Put shortly:
as §1

Experiment [5] in a line: Quantitative High-Throughput drug screen in 47 multiple myeloma cell lines against the NCATS MIPE library collection: PCM6_Riken cell viability assay (AID 1919870). Further: nearly all actives have a fitted effect of over 30% in size. Put shortly: as §1
Experiment [6] is described as follows: Quantitative High-Throughput drug screen in 47 multiple myeloma cell lines against the NCATS MIPE library collection: OPM2_DSMZ cell viability assay (AID 1919872). Further: nearly all actives have a fitted effect of over 30% in size. In outline: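 CellTiter-Glo luminescence (ATP) after 48 h compound exposure, 37C/5% CO2; 500 cells/well; MIPE 4.0 approved/investigational drugs pinned in; DMSO = 100%, media only = 0% viability.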

Experiment [7] in a line: Quantitative High-Throughput drug screen in 47 multiple myeloma cell lines against the NCATS MIPE library collection: KMS28BM_JCRB cell viability assay (AID 1919874). Further: nearly all actives have a fitted effect of over 35% in size. In outline:
as §1

Experiment [8] is described as follows: qHTS drug screen for cell cycle checkpoint inhibitors in PARPi-resistant BRCA-mutant ovarian cancer cell lines. (AID 1963452; calls by dose curve). The note with it: PEO1/OlaR viability, CellTiter-Glo luminescence, 96 h; for Z-AUC: stronger effect = lower value. Put shortly: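 PEO1, PEO4 and PEO1/OlaR ovarian cancer cells, 600 per well, exposed 96 h at 37C to a dilution series. Viability read by CellTiter-Glo luminescence, normalized to DMSO and empty wells; activity summarized as Z-AUC.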
In general terms: In qHTS, concentration-response curves come from the screen itself.

A short description of experiment [9]: Quantitative High-Throughput drug screen in 47 multiple myeloma cell lines against the NCATS MIPE library collection: OPM1_PLB cell viability assay (AID 1918989). Further: nearly all actives have a fitted effect of over 40% in size. Put shortly:
as §1

The nature of experiment [10]: Quantitative High-Throughput drug screen in 47 multiple myeloma cell lines against the NCATS MIPE library collection: SKMM1_PLB cell viability assay (AID 1919863). Further: nearly all actives have a fitted effect of over 35% in size. The note with it: SKMM1 myeloma viability, CellTiter-Glo ATP, 48 h; viability: stronger effect = lower value. Put shortly: as §1
Background: ATP-based viability assays read luminescence as a measure of living cells.

A short description of experiment [11]: Quantitative High-Throughput drug screen in 47 multiple myeloma cell lines against the NCATS MIPE library collection: U266_ATCC cell viability assay (AID 1919864). Further: nearly all actives have a fitted effect of over 35% in size. Put shortly:
as §1

A short description of experiment [12]: Quantitative High-Throughput drug screen in 47 multiple myeloma cell lines against the NCATS MIPE library collection: XG1_PLB cell viability assay (AID 1919866). Further: nearly all actives have a fitted effect of over 35% in size. In outline: as §1
Experiment [13] can be described thus: Quantitative High-Throughput drug screen in 47 multiple myeloma cell lines against the NCATS MIPE library collection: VP6_DJ cell viability assay (AID 1919867). Further: nearly all actives have a fitted effect of over 40% in size. In outline: as §1
A short description of experiment [14]: Quantitative High-Throughput drug screen in 47 multiple myeloma cell lines against the NCATS MIPE library collection: UTMC2_PLB cell viability assay (AID 1919868). Further: nearly all actives have a fitted effect of over 55% in size. As to conditions: CellTiter-Glo ATP luminescence, 48 h; viability (% of DMSO control): at 45.8 µM (top of the series) unless noted. In outline:
as §1

Experiment [15] can be described thus: Quantitative High-Throughput drug screen in 47 multiple myeloma cell lines against the NCATS MIPE library collection: KMS11_JCRBsus cell viability assay (AID 1919873). Further: nearly all actives have a fitted effect of over 50% in size. Put shortly:
as §1

The nature of experiment [16]: Quantitative High-Throughput drug screen in 47 multiple myeloma cell lines against the NCATS MIPE library collection: RPMI8226_ATCC cell viability assay (AID 1919871). Further: nearly all actives have a fitted effect of over 30% in size. In outline: as §1
Experiment [17] in a line: qHTS for identification of novel therapeutic agents for treatment of microphthalmiaassociated transcription factor (MiT) renal cell carcinoma (RCC) (AID 1963991; calls by dose curve;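 on z-score: curves scaled with 100% = DMSO viability and 0% = empty wells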). As to conditions: CellTiter-Glo, 48 h; for z-score: stronger effect = lower value. Put shortly:
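UOK109/UOK124/UOK145 (TFE3 fusions, three partners); 500 cells/well; MIPE v4.0, 1912 cpds, 11 conc.; 48 h, 37 C; CellTiter-Glo, 15 min RT; lum. Norm.: DMSO 100%, empty 0%.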

The mark [18] stands for this setting: measured here: PEO1 parental Z-AUC.
The mark [19] stands for this setting: TFE3-RCC UOK109 viability, measured here: UOK109 Z-AUC.
Setting [20] is: TFE3-RCC viability, measured here: UOK124 Z-AUC.
The mark [21] stands for this setting: TFE3-RCC viability, measured here: UOK145 Z-AUC.
Potency means the concentration at half of the fitted maximal effect.

As for `CC(C)(C)c1cc(NC(=O)Nc2ccc(-c3cn4c(n3)sc3cc(OCCN5CCOCC5)ccc34)cc2)no1`, the Potency entry in experiment [1], in [5] and in experiment [7] was “inactive” each time. Also, the Potency in experiment [2] was 9350 nM (active); in experiment [3], 418 nM (active); in experiment [4], 148 nM (active); in [6], 5260 nM (active). Further, the Z-AUC in experiment [8] is 1.23 (inactive); in experiment [8] (setting [18]) it was 0.804; in experiment [8] (measured here: PEO4 Z-AUC), 0.987.

`CCCCN1CCC(CNC(=O)c2c3n(c4ccccc24)CCCO3)CC1`: the Potency was 3720 nM (active) in [1]; 3320 nM (active) in experiment [2]; 23500 nM (active) in experiment [9]; 16600 nM (active) in [10]; 4690 nM (active) in experiment [11]; 743 nM (active) in [12]. In addition, the Potency was 10500 nM (active) in experiment [13]; 9350 nM (active) in [14]; 11800 nM (active) in experiment [4]; 3320 nM (active) in [5]; 13200 nM (active) in experiment [15].

With `O=C(O)C1(Cc2cccc(Nc3nccs3)n2)CCC(Oc2cccc(Cl)c2F)CC1` (stereo not given), the Potency in [1] was 296 nM (active); in experiment [2], 662 nM (active); in experiment [9], 332 nM (active); in [3], 209 nM (active); in experiment [12], 52.6 nM (active); in experiment [13], 148 nM (active). The Potency was 37.2 nM (active) in experiment [14], 418 nM (active) in [5], 296 nM (active) in [15] and 332 nM (active) in experiment [7]. Besides, the Potency entry in experiment [11] and in experiment [16] was “inactive” in each case. Also, the Z-AUC in [8] is -0.463 (inactive); in experiment [8] (setting [18]), -1.23; in [8] (measured here: PEO4 Z-AUC), -1.84.

Take `CN[C@H]1CCc2cc(OC)c(OC)c(OC)c2-c2ccc(OC)c(=O)cc21`: the Potency in [1] was 1 nM (active); in [2] it was 1.3 nM (active); in experiment [10] it was 3.7 nM (active); in [11] it was 6.6 nM (active); in experiment [14], 9.3 nM (active); in [16] it was 8.3 nM (active). Also, the Potency in experiment [6] was 1.7 nM (active); in [15], 1.3 nM (active); in experiment [7] it was 3.3 nM (active); in experiment [8], 174 nM (active); in experiment [17] (TFE3-RCC UOK109 viability, active = Z-AUC below -0.8 in all three lines), 3.72 nM (active). For the same compound, in experiment [12], the Potency result is “inactive”. For the same compound, the results for the Z-AUC in experiment [8] (setting [18]) and in [8] (measured here: PEO4 Z-AUC) were -1.41 and -1.47, respectively. In addition, the figures for the z-score in [17] (setting [19]), in [17] (setting [20]) and in [17] (setting [21]) were -2.54, -2.9 and -0.848, respectively.

Regarding `Cn1cc(-c2ccncc2)c(-c2ccc(OCc3ccc4ccccc4n3)cc2)n1`, the Potency is 10500 nM (active) in [1]; 16600 nM (active) in [2]; 10500 nM (active) in experiment [9]; 18700 nM (active) in experiment [11]; 5900 nM (active) in experiment [3]; 5260 nM (active) in experiment [13]. In addition, the Potency in experiment [4] was 5900 nM (active); in experiment [16], 6620 nM (active); in experiment [15], 8330 nM (active). In addition, the Z-AUC in experiment [8] is 0.205 (inactive); in experiment [8] (setting [18]) it was -0.209; in [8] (measured here: PEO4 Z-AUC) it was 0.0189.

For the compound `O=C(C=Cc1c(C(=O)O)[nH]c2cc(Cl)cc(Cl)c12)Nc1ccccc1`, the Potency result in experiment [1], in experiment [2], in experiment [9], in experiment [3], in experiment [12] and in experiment [13] was “inactive” each time. The Potency entry in experiment [16], in [6], in experiment [15] and in experiment [7] was “inactive” throughout. For the same compound, the viability in experiment [10] was 114% (inactive). In addition, the figures for the z-score in [17] (setting [19]), in experiment [17] (setting [20]) and in experiment [17] (setting [21]) were 0.0645, 0.537 and 0.334, respectively.

Consider `Nc1nc(NCCNc2ncc(-n3ccnc3)c(-c3ccc(Cl)cc3Cl)n2)ccc1[N+](=O)[O-]`, for which the Potency in experiment [1] was 5260 nM (active); in experiment [2], 18700 nM (active); in experiment [9], 5260 nM (active); in [3], 2350 nM (active); in [13] it was 7430 nM (active); in experiment [4] it was 3720 nM (active). The Potency in experiment [5] was 2350 nM (active). For the same compound, the Potency result in experiment [11] is “inactive”. The Z-AUC is 0.218 (inactive) in [8], 0.907 in experiment [8] (setting [18]) and 0.221 in [8] (measured here: PEO4 Z-AUC).
